TROY NFkB inh – TROY signaling inhibition; Q293 LMP1-TROYcd NF-kB luciferase reporter, 4 h; inhibition, % at 10 µM; 360,000 compounds, 0.98% hits;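 active = compounds whose plate-normalised and pattern-corrected inhibition of the luciferase reporter signal at the single screening dose is 50% or more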
TWEAK Fn14 block – inhibitors of TWEAK-Fn14 interaction signaling; TWEAK-stimulated Fn14 reporter cells, luciferase luminescence, 8 h; inhibition, % at 10 µM; 360,000 compounds, 2% hits; AID 1159606; in the data active = inhibition above about 50%
EBV LMP1 NFkB – Epstein-Barr LMP1 NF-kappaB reporter inhibition | LMP1-induced NF-kappaB luciferase reporter cells, luminescence | inhibition, % at 12.5 µM | 350,000 compounds, 0.69% hits | AID 504558; in the data active = inhibition above about 41%;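 also: 0% = neutral control wells and 100% = reference inhibitor control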
TRPM1 prom inh – inhibitors of MITF-driven TRPM1 promoter in melanoma cells | inhibition, % at 12.5 µM | 330,000 compounds, 0.83% hits | SK-MEL-5 TRPM1 promoter luciferase, 24 h;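 active = mean inhibition across replicates of 60% or more, whatever share of single replicates reaches that level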
Peg3 promoter – inhibitors of Peg3 promoter | HeLa PEG-Prom luciferase reporter, luminescence, overnight | inhibition, % at 20 µM | 360,000 compounds, 1.7% hits | AID 588405;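 active = inhibition of at least 50% at 20 µM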
Shn3 inh set2 – inhibitors of Schnurri-3 3'UTR reporter in osteoblasts | inhibition, % at 12.5 µM | Clone20 osteoblast Shn3 3'UTR firefly luciferase, 24 h | AID 588674 | 360,000 compounds, 0.52% hits;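 active = mean inhibition of at least 75% with every replicate also reaching 75%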;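 also: 0% = median of neutral control wells and 100% = pilot-screen positive control compound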
* marks the source's active call; other numbers are inactive results; · = no result shown. Only some compounds are listed: those with a hit (about 4.1% of all), similar ones and a draw of the others.

SMILES	TROY NFkB inh	TWEAK Fn14 block	EBV LMP1 NFkB	TRPM1 prom inh	Peg3 promoter	Shn3 inh set2
COc1ccc(C(=O)CCC(=O)Nc2cc(Cl)c(O)c(Cl)c2)cc1	-14	-5	1	0	7	15
C[C@@H]1CN([C@@H](C)CO)C(=O)Cc2cc(NC(=O)Nc3ccc(F)cc3)ccc2O[C@@H]1CN(C)Cc1ccc(Cl)c(Cl)c1	21	60*	-16	20	85*	27
O=C(c1cccs1)c1no[n+]([O-])c1C(=O)c1cccs1	-9	6	-242	67*	93*	51
COc1ccc(CCNC(=O)C2COc3ccccc3O2)cc1OC (centres undefined)	12	93*	-1	0	4	1
COc1cc(NS(=O)(=O)c2ccc(C)cc2)c2ncccc2c1	28	107*	-6	74*	68*	95*
CCN(Cc1ccccc1)S(=O)(=O)c1ccc(C(=O)N(CCCN(C)C)c2nc3ccc(F)cc3s2)cc1	-12	-1	-5	91*	2	20
CC(O)CNC12CC3CC(CC(C3)C1)C2 (centres undefined)	3	2	-3	7	2	4
O=S1(=O)C[C@H](N2CCC(Cc3ccccc3)CC2)[C@@H](COCc2ccccc2)N1	1	5	·	·	-3	15
COc1ccc2cc(CNCCOCCOCCNCc3ccc4cc(OC)ccc4c3)ccc2c1	58*	-68	-54	91*	109*	96*
COc1cc(NC(=O)Nc2nc(C(N)C3CCCCC3)cs2)cc(OC)c1OC (centres undefined)	9	22	·	·	25	59
Cc1ccc(NC(=O)c2cc(S(=O)(=O)NCCC3=CCCCC3)ccc2F)cc1	35	57*	-10	-10	30	75
NC(=S)N/N=C1\CCOc2ccc(F)cc21	29	9	2	17	7	-18
CCC1CCCCN1S(=O)(=O)c1ccc(NC(=O)c2ccncc2)cc1 (centres undefined)	26	31	18	24	9	88*
Cc1ccc(S(=O)(=O)NC(C(=O)N2CCN(S(=O)(=O)c3cccc(F)c3)CC2)C(C)C)cc1 (centres undefined)	-3	7	-2	-6	-4	22
NC(Cc1ccc(F)cc1)c1csc(Nc2ccc(C(F)(F)F)cn2)n1 (centres undefined)	3	-9	·	·	95*	19
N/C(=N\OC(=O)c1ccc2ccccc2c1)c1ccccc1Cl	-42	-148	-67	-76	81*	-89
CC(C)CC(NC(=O)C1CCC(C)CC1)C(=O)Nc1ccc2c(c1)OCCO2 (centres undefined)	31	68*	3	7	-74	13
CC(=O)c1ccc(OCC(O)CN2CCN(S(=O)(=O)c3c(C)c(C)cc(C)c3C)CC2)cc1 (centres undefined)	12	-6	1	4	3	24
NC(CCc1ccccc1)c1csc(NC(=O)Nc2cccc(Cl)c2)n1 (centres undefined)	3	7	·	·	89*	-2
CN(C(=O)c1ccccc1C(=O)OCC(=O)Nc1cccc(Br)c1)c1ccccc1	-10	4	-7	2	14	7
Nc1ccccc1SCC(=O)Nc1ccc2c(c1)OCO2	4	-36	-29	-30	-108	-40
CC(C)[C@@H]1CC[C@@H](C)C[C@H]1OC(=O)C[n+]1cc(-c2ccc(Cl)cc2)n2c1CCCCC2	50	64*	30	79*	50	79
COc1cccc(CN(C(=O)Cc2c[nH]c3ccccc23)C(C(=O)NC2CCCCC2)c2cccs2)c1 (centres undefined)	13	53*	1	15	48	27
CC(=O)N(CCc1ccccc1C)Cc1cc2cc3c(cc2[nH]c1=O)OCO3	·	100*	8	2	7	4
CCC(=O)N1CCc2cc(S(=O)(=O)CCC(=O)N(C)c3ccc(OC)cc3OC)ccc21	12	-5	3	-4	-2	12
O=C1N=C(N2CCN(c3cccc4ccccc34)CC2)S/C1=C/c1cccs1	-7	-8	78*	-8	21	9
CC1NC(=O)c2cc3ccccc3cc2-n2c1nc1ccc(F)cc1c2=O (centres undefined)	3	6	-14	·	7	-1

Bioassay records from PubChem BioAssay.
